Source: PubChem BioAssay (NCI)
Several values for one entry are separate records, joined by “and”; a condition that tells them apart may be missing. Identical values can stand only once. About 79,000 compounds went through this panel and 15% of them were active in at least one assay; those are over-represented in the sample as a whole. Activity calls are given as the source filed them. No stated cut-off is given here; in the data, active means growth inhibition above about 70%; inactive means the rest.

Tests used:
[1] = NCI Yeast Anticancer Drug Screen. Data for the sgs1 strain (AID 173);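 further: 0% = growth of vehicle-only control cultures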; settings: S. cerevisiae sgs1 mutant, stronger effect = higher value
Summary of the method: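 Screen format: yeast with repair or checkpoint alterations, compound exposure, growth read relative to vehicle.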

[2] = NCI Yeast Anticancer Drug Screen. Data for the mlh1 rad18 strain (AID 175); settings: S. cerevisiae mlh1 rad18 strain growth inhibition, stronger effect = higher value
Summary of the method: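 Vehicle-treated cultures served as the reference for growth inhibition in a yeast strain carrying DNA damage repair alterations exposed to each compound.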

[3] = NCI Yeast Anticancer Drug Screen. Data for the rad18 strain (AID 177); settings: S. cerevisiae rad18 mutant growth inhibition, stronger effect = higher value
Summary of the method: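 Test articles were incubated with altered yeast defective in DNA damage repair. Results are given as inhibition of growth versus vehicle.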

[4] = NCI Yeast Anticancer Drug Screen. Data for the rad52 strain (AID 147);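 further: 0% = growth of vehicle-treated control cultures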; settings: S. cerevisiae rad52 mutant growth inhibition, stronger effect = higher value
Summary of the method: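 Vehicle-treated cultures served as the reference for growth inhibition of compound-exposed yeast bearing a DNA repair mutation.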

[5] = NCI Yeast Anticancer Drug Screen. Data for the wt1 strain (AID 149);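 further: 0% = growth of vehicle-treated wt1 cultures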; settings: S. cerevisiae wt1 strain (SPY 50644) growth inhibition, stronger effect = higher value
Summary of the method: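 Readout: yeast growth inhibition, normalised to vehicle controls, in the wt1 strain exposed to test compounds.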

[6] = NCI Yeast Anticancer Drug Screen. Data for the rad50EPP+ strain (AID 151);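 further: 0% = growth of vehicle-treated control cultures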; settings: S. cerevisiae rad50 mutant strain, stronger effect = higher value
Summary of the method: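 In this screen, rad50EPP+ yeast were exposed to compounds. Growth inhibition was scored against vehicle-treated controls.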

[7] = NCI Yeast Anticancer Drug Screen. Data for the mgt1 strain (AID 153); settings: S. cerevisiae mgt1 mutant growth inhibition, stronger effect = higher value
Summary of the method: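 mgt1 strain exposed; growth vs vehicle control recorded as inhibition.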

[8] = NCI Yeast Anticancer Drug Screen. Data for the rad50 strain (AID 155);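 further: 0% = growth of vehicle-only cultures of the same strain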; settings: S. cerevisiae rad50 strain growth inhibition, stronger effect = higher value
Summary of the method: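 Compounds were tested on a yeast strain with an engineered DNA damage repair alteration; the reported value is growth inhibition normalised to vehicle treatment.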

[9] = NCI Yeast Anticancer Drug Screen. Data for the mec2-1 strain (AID 157); settings: S. cerevisiae mec2-1 strain, stronger effect = higher value
Summary of the method: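 Vehicle-treated cultures served as reference for growth inhibition of compound-exposed mec2-1 yeast.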

[10] = NCI Yeast Anticancer Drug Screen. Data for the rad14 strain (AID 159);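 further: 0% = growth of vehicle-treated control cultures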; settings: S. cerevisiae rad14 strain growth inhibition, stronger effect = higher value
Summary of the method: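 Compound-treated yeast with a defined DNA-repair lesion; growth inhibition normalised to vehicle-treated cultures.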

[11] = NCI Yeast Anticancer Drug Screen. Data for the sgs1 mgt1 strain (AID 161);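 further: 0% = growth of cultures given vehicle only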; settings: S. cerevisiae sgs1 mgt1 strain, stronger effect = higher value
Summary of the method: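 Mutant yeast exposed to compound; growth scored against vehicle-only wells.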

[12] = NCI Yeast Anticancer Drug Screen. Data for the CLN2oe strain (AID 163);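 further: 0% = growth of vehicle-only control cultures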; settings: S. cerevisiae CLN2oe strain, stronger effect = higher value
Summary of the method: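 Inhibition relative to vehicle-treated yeast is reported. Cells: strain with genetic alteration in cell-cycle control, grown with compound.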

[13] = NCI Yeast Anticancer Drug Screen. Data for the cln2 rad14 strain (AID 165);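 further: 0% = growth equal to vehicle treated cultures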; settings: S. cerevisiae cln2 rad14 strain, stronger effect = higher value
Summary of the method: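 Each compound was tested on cln2 rad14 yeast. Inhibition of growth was calculated against vehicle-exposed controls.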

[14] = NCI Yeast Anticancer Drug Screen. Data for the bub3 strain (AID 167); settings: S. cerevisiae bub3 mutant strain, stronger effect = higher value
Summary of the method: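 Growth of a checkpoint-deficient yeast mutant is measured after compound exposure. Values represent inhibition relative to vehicle.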

[15] = NCI Yeast Anticancer Drug Screen. Data for the mlh1 strain (AID 171);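 further: 0% = growth of vehicle-treated control cultures of the same strain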; settings: S. cerevisiae mlh1 strain growth inhibition, stronger effect = higher value
Summary of the method: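 Vehicle-normalised growth inhibition of a repair- or checkpoint-altered yeast strain following compound treatment.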

[16] = at 5.0 µM (retest, dose inferred, filed as 0.5)
[17] = at 50.0 µM (retest, dose inferred, filed as 5.0)

Measured: growth inhibition

COc1ccc([N+]2=NC(c3ccc([N+](=O)[O-])cc3)=NN(c3ccccc3)C2)cc1
inactive: [1]; at 1.2 µM -2% and -3% | [1]; at 3.7 µM 3% and -1% | [1]; at 11.0 µM 8% | [1]; at 33.0 µM 48% and 42% | [2]; [16] 4% and 9% | [2]; [17] 67% and 51% | [3]; at 1.2 µM -8% and -5% | [3]; at 3.7 µM -2% and -3% | [3]; at 11.0 µM 12% and 15% | [3]; at 33.0 µM 34% and 33%
active: [1]; at 100.0 µM 93% and 92% | [2]; at 50.0 µM 87.9% and 86.3% | [3]; at 100.0 µM 90% and 87%

OC(c1ccc(Br)cc1)C(Cl)(Cl)Cl (stereo unspecified)
active: [4]; at 33.0 µM 87% | [4]; at 100.0 µM 98% | [5]; at 33.0 µM 89% | [5]; at 100.0 µM 99% | [6]; at 100.0 µM 95% | [7]; at 33.0 µM 89% | [7]; at 100.0 µM 100% | [8]; [16] 71% | [8]; at 33.0 µM 84% | [8]; [17] 99% | [8]; at 50.0 µM 81.2% | [8]; at 100.0 µM 97% | [9]; [16] 89% | [9]; at 33.0 µM 92% | [9]; [17] 99% | [9]; at 50.0 µM 86.8% | [9]; at 100.0 µM 99% | [10]; at 33.0 µM 84% | [10]; at 100.0 µM 98% | [11]; [17] 97% | [11]; at 50.0 µM 84.5% | [12]; at 33.0 µM 87% | [12]; at 100.0 µM 97% | [13]; [17] 98% | [13]; at 50.0 µM 80.8% | [14]; at 33.0 µM 91% | [14]; [17] 97% | [14]; at 50.0 µM 81.7% | [14]; at 100.0 µM 99% | [15]; at 33.0 µM 80% | [15]; at 100.0 µM 97% | [1]; at 33.0 µM 84% | [1]; at 100.0 µM 98% | [2]; [17] 99% | [2]; at 50.0 µM 76.2% | [3]; at 33.0 µM 90% | [3]; at 100.0 µM 98%
inactive: [4]; at 1.2 µM -5% | [4]; at 3.7 µM -1% | [4]; at 11.0 µM 5% | [5]; at 1.2 µM -13% | [5]; at 3.7 µM -11% | [5]; at 11.0 µM -1% | [6]; at 1.2 µM 4% | [6]; at 3.7 µM 3% | [6]; at 11.0 µM 4% | [6]; at 33.0 µM 38% | [7]; at 1.2 µM 20% | [7]; at 3.7 µM -1% | [7]; at 11.0 µM 5% | [8]; at 1.2 µM 16% | [8]; at 3.7 µM 14% | [8]; at 11.0 µM 21% | [9]; at 1.2 µM -19% | [9]; at 3.7 µM -19% | [9]; at 11.0 µM -1% | [10]; at 1.2 µM -23% | [10]; at 3.7 µM -16% | [10]; at 11.0 µM -7% | [11]; [16] 3% | [12]; at 1.2 µM 25% | [12]; at 3.7 µM 10% | [12]; at 11.0 µM 18% | [13]; [16] 68% | [14]; at 1.2 µM -17% | [14]; at 3.7 µM 15% | [14]; [16] -15% | [14]; at 11.0 µM 3% | [15]; at 1.2 µM -10% | [15]; at 3.7 µM -18% | [15]; at 11.0 µM -6% | [1]; at 1.2 µM 11% | [1]; at 3.7 µM 5% | [1]; at 11.0 µM 14% | [2]; [16] 62% | [3]; at 1.2 µM 4% | [3]; at 3.7 µM 4% | [3]; at 11.0 µM 32%
